In PubChem BioAssay (Tox21):
Inconclusive results are not listed. Entries that show only a call come without a potency. Calls of active or inactive are those of the source. Unless noted, calls follow the shape of the dose curve; as a rule, active = well fitted curve in the direction sought with a large enough effect in the repeat runs; inconclusive = weak or mixed curves; inactive = no such curve, though single readings can be large; an effect the other way counts as inactive or inconclusive.

Experiments:
[1] = qHTS assay to identify small molecule antagonists of the estrogen related receptor signaling pathway with the pleiotropic PPARgamma coactivator (PGC) cell viability counter screen (AID 1224822; also: potency is read from the fitted curve at half-maximal effect); details: ERR/PGC reporter cell line viability counter screen; series mostly up to 46.1 µM
In short: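 Counter screen for cell viability: PGC/ERR cells, 6 h pre-incubation after plating, 17.5 h compound exposure at 37 C, fluorescence from CellTiter-Fluor after 30 min.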

[2] = qHTS assay to identify small molecule agonists of the estrogen related receptor signaling pathway with the pleiotropic PPARgamma coactivator (PGC) (AID 1224823); details: ERR/PGC reporter cell line, luciferase agonist mode; series mostly up to 46.1 µM; also: potency is read from the fitted curve at half-maximal effect
In short: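 Luminescence readout (One-Glo, 30 min RT) from PGC/ERR cell line treated 18 h at 37 C with pin-tool-delivered DMSO compound solutions; cells plated 6 h before dosing. Quantitative HTS format.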

[3] = qHTS assay to identify small molecule antagonists of the estrogen related receptor (ERR) signaling pathway from Tox21 library - cell viability counter screen (AID 1224834); details: ERR reporter cells viability, CellTiter-Fluor, 17.5 h; series mostly up to 92.4 µM; also: nearly all actives have a fitted effect of over 30% in size; also: potency is read from the fitted curve at half-maximal effect
In short: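 Seeded ERR cells were rested 6 h at 37 C/5% CO2 before compounds, positive and negative controls or DMSO were added. Incubation continued for 17.5 h, and viability was then quantified by CellTiter-Fluor fluorescence.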

[4] = target: Luciferin 4-monooxygenase (Photinus pyralis) (UniProt P08659); assay: qHTS assay to identify small molecule inhibitors of firefly luciferase (AID 1224835); also: nearly all actives have a fitted effect of over 25% in size; also: potency is read from the fitted curve at half-maximal effect; details: purified P. pyralis luciferase, luminescence inhibition; series mostly up to 115 µM
In short: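 Inhibition of purified Photinus luciferase is measured by luminescence. Substrate levels (D-luciferin, ATP) sit at their KM values. Each compound is tested in a concentration series.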

[5] = qHTS assay to identify small molecule agonists of the constitutive androstane receptor (CAR) signaling pathway - cell viability counter screen (AID 1224836); details: HepG2-CYP2B6-hCAR viability, CellTiter-Fluor, 23 h, PK11195 added to every well; series mostly up to 92.4 µM; also: nearly all actives have a fitted effect of over 45% in size
In short: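 Cells were seeded and incubated 4 hrs. Compounds were added across 15 concentrations together with PK11195 at 0.75 uM final. Plates were incubated 23 hrs at 37 C. CellTiter-Fluor was added and fluorescence measured.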

[6] = qHTS assay to identify small molecule antagonists of the constitutive androstane receptor (CAR) signaling pathway - cell viability counter screen (AID 1224837); details: HepG2-CYP2B6-hCAR viability, CellTiter-Fluor, 23 h, co-treated with 50 nM CITCO; series mostly up to 92.4 µM; also: nearly all actives have a fitted effect of over 45% in size
In short: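 To flag cytotoxic false antagonists, HepG2 hCAR/CYP2B6-2.2kb cells were treated 23 hr with 15-concentration compound series and 50 nM CITCO at 37 C/5% CO2; CellTiter-Fluor fluorescence was the measured end point.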

[7] = target: Nuclear receptor subfamily 1 group I member 3 (Homo sapiens) (UniProt Q14994); assay: qHTS assay to identify small molecule antagonists of the constitutive androstane receptor (CAR) signaling pathway (AID 1224838); details: HepG2-CYP2B6-hCAR luciferase, CITCO-stimulated, 24 h; series mostly up to 92.4 µM;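 also: HepG2 cells stably expressing hCAR with CYP2B6 luciferase reporter stimulated by CITCO; nearly all actives have a fitted effect of over 40% in size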
In short: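 Human hepatoma HepG2 cells expressing hCAR and a CYP2B6 promoter (2.2 kb) luciferase construct; compound titration (15 points) with 50 nM CITCO final, 24 h at 37 C/5% CO2; luminescence via ONE-Glo after 30 min at room temperature.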

[8] = target: Nuclear receptor subfamily 1 group I member 3 (Homo sapiens) (UniProt Q14994); assay: qHTS assay to identify small molecule agonists of the constitutive androstane receptor (CAR) signaling pathway (AID 1224839); details: HepG2 hCAR CYP2B6-luciferase, agonist mode, 24 h; series mostly up to 92.4 µM; also: nearly all actives have a fitted effect of over 15% in size; also: potency is read from the fitted curve at half-maximal effect;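 as to activation: HepG2 cells stably carrying human CAR and a CYP2B6 luciferase reporter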
In short: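 Cells were plated and incubated 4 hrs, then dosed with compounds at 15 concentrations. PK11195 was added to 0.75 uM final. After 24 hrs at 37 C, luciferase luminescence was measured.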

[9] = qHTS assay to identify small molecule antagonists of the estrogen related receptor signaling pathway with the pleiotropic PPARgamma coactivator (PGC) from Tox21 10K library - cell viability counter screen (AID 1224840; active = well fitted cell-killing curve with a large enough effect in the repeat runs, not every such curve was filed as active; also: nearly all actives have a fitted effect of over 40% in size); details: PGC/ERR reporter cells viability, CellTiter-Fluor, 17.5 h; series mostly up to 92.4 µM
In short: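 Seeded PGC/ERR cells (2,000/well, 6 h, 37 C/5% CO2) get compound by pin tool; 17.5 h incubation at 37 C; CellTiter-Fluor added, 30 min, fluorescence measured.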

[10] = target: Thyrotropin receptor (Homo sapiens) (UniProt P16473); assay: qHTS assay to identify small molecule agonists of the thyroid stimulating hormone receptor (TSHR) signaling pathway (AID 1224843; calls by dose curve; also: nearly all actives have a fitted effect of over 45% in size); details: TSHR-HEK293 cells, cAMP HTRF, agonist mode, 30 min; series mostly up to 92.4 µM
In short: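 A cell-based cAMP HTRF format was run in TSHR-transfected HEK293 cells, 800 per well. Treatment: 30 min, room temperature. Detection: 1 h with labelled cAMP and anti-cAMP cryptate. Concentration-response over 15 points, three replicates.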

[11] = qHTS assay to identify small molecule agonists of the hypoxia (HIF-1) signaling pathway - cell viability counter screen (AID 1224844; calls by dose curve; also: nearly all actives have a fitted effect of over 50% in size; also: potency is read from the fitted curve at half-maximal effect); details: HRE-bla ME-180 viability, CellTiter-Glo luminescence, 17 h; series mostly up to 76.8 µM
In short: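 HRE-bla ME-180; 0.5% dFBS; cpd 17 h, 37C, 5% CO2; CellTiter-Glo lum., 30 min RT, post-FRET read, same wells.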

[12] = qHTS assay to identify small molecule agonists of the estrogen related receptor signaling pathway with the pleiotropic PPARgamma coactivator (PGC) from Tox21 10K library (AID 1224842); details: PGC/ERR reporter cell line, luciferase ONE-Glo, 18 h; series mostly up to 92.4 µM; also: nearly all actives have a fitted effect of over 15% in size
In short: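 Luminescence from One-Glo (30 min, room temperature) measured after PGC/ERR cells had 18 h at 37 C with pinned compound (23 nL in DMSO). Cells had been seeded at 2,000 per well and pre-incubated 6 h.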

[13] = qHTS assay to identify small molecule agonists of H2AX (AID 1224845; active = well fitted activation curve with a large enough effect in the signal ratio in the repeat runs, not every such curve was filed as active; the % refers to the signal ratio); details: CHO-K1 phospho-H2AX Ser139 HTRF, 3 h; series mostly up to 154 µM
In short: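 Phospho-H2AX Ser139 measured by HTRF (ex 320 nm; em 665 and 620 nm) after 24 hr antibody incubation. Compounds, 15 concentrations, 0.76% DMSO, were applied to CHO-K1 cells for 3hr at 37C before lysis.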

[14] = qHTS assay to identify small molecule agonists of the hypoxia (HIF-1) signaling pathway (AID 1224846; active = well fitted activation curve with a large enough effect in the signal ratio in the repeat runs, not every such curve was filed as active; the % refers to the signal ratio); details: HRE-bla ME-180 cells, beta-lactamase ratio, 17 h; series mostly up to 76.8 µM
In short: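 Reporter induction in HRE-bla ME-180 cells is taken as agonism: cells sit 5 hrs after plating, receive compounds or DMSO only, incubate 17 hrs at 37C under 5% CO2, and are loaded with CCF4-AM for beta-lactamase FRET measurement.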

[15] = qHTS assay to identify small molecule agonists of H2AX - cell viability counter screen (AID 1224847; calls by dose curve; also: top concentration of the series differs between compounds; nearly all actives have a fitted effect of over 30% in size); details: CHO-K1 viability, CellTiter-Glo luminescence, 3 h; series mostly up to 154 µM
In short: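 Cytotoxicity counter screen in wild-type CHO-K1 cells: a 3 hr compound treatment at 37C across 15 concentrations, followed by CellTiter-Glo luminescence to gauge viable cells.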

Chain of Luciferin 4-monooxygenase (Photinus pyralis) (P08659 whole entry, looked up): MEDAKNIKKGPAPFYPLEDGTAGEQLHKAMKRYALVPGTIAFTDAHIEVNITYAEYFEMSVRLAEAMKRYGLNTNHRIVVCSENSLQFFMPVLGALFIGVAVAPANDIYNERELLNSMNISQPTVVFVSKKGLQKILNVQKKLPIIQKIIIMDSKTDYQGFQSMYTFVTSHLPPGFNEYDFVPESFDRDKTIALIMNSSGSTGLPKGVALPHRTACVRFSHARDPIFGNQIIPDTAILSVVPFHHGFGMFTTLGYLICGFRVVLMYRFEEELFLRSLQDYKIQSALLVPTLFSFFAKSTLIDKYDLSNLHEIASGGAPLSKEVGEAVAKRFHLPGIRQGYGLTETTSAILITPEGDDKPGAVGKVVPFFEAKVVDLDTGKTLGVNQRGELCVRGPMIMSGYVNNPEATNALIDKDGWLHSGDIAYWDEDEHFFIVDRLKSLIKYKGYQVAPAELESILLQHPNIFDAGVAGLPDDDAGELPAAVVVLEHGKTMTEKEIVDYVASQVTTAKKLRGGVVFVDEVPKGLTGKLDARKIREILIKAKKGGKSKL
Chain of Thyrotropin receptor (Homo sapiens) (P16473 whole entry, looked up): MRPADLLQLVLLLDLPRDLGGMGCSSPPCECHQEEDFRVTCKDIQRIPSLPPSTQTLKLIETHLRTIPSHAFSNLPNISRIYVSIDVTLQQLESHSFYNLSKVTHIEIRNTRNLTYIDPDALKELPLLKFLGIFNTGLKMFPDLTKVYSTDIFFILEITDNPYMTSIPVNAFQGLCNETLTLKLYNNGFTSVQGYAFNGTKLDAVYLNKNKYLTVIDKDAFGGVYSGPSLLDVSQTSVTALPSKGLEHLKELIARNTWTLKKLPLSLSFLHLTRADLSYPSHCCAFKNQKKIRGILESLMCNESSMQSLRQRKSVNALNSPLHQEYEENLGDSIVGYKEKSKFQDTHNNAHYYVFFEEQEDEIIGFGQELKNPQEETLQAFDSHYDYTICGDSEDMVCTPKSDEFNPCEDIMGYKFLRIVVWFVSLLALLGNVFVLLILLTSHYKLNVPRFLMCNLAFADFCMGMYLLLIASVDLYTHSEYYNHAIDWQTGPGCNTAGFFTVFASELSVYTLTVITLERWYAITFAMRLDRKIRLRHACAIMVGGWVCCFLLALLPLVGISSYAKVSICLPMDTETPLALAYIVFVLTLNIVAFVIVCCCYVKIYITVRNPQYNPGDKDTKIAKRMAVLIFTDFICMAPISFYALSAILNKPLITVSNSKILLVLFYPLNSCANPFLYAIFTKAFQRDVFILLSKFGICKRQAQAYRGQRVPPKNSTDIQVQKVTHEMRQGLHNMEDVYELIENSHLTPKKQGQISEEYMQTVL
Chain of Nuclear receptor subfamily 1 group I member 3 (Homo sapiens) (Q14994 whole entry, looked up): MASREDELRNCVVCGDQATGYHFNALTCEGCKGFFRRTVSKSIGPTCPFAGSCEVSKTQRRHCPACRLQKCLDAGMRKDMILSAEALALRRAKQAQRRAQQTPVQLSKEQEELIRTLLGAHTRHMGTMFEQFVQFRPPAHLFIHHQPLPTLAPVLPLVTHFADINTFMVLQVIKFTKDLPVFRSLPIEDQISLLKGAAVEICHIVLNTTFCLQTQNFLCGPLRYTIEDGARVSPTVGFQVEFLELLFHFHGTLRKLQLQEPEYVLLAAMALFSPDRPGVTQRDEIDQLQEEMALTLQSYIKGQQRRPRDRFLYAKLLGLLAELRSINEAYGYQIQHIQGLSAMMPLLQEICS

For `CN(C)S(=O)(=O)c1ccc2c(c1)/C(=C/c1cc3c([nH]1)CCCC3)C(=O)N2`, the Potency [1] was “inactive” and the Potency [2] was 23.7 µM (active).

With `Cc1ccc2nc(-c3ccc(N)cc3)sc2c1S(=O)(=O)O` the Potency [3] was “inactive”, the Potency [4] was 1.39 µM (active) and the Potency [5] was “inactive”. For the same compound, the Potency [6] was “inactive”, the Potency [7] was “inactive” and the Potency [8] was 9.54 µM (active). The Potency [9] was “inactive”, the Potency [10] was “inactive” and the Potency [11] was “inactive”.

In the case of `COC(=O)c1ccc([N+](=O)[O-])cc1`, the Potency [3] was “inactive”, the Potency [4] was “inactive” and the Potency [5] was “inactive”. For the same compound, the Potency [6] was “inactive”, the Potency [7] was “inactive” and the Potency [8] was “inactive”. For the same compound, the Potency [9] was “inactive”, the Potency [12] was “inactive” and the Potency [10] was “inactive”. For the same compound, the Potency [11] was “inactive”, the Potency [13] was “inactive” and the Potency [14] was “inactive”. The Potency [15] was “inactive”.

With `CN1CCN(CCCN2c3ccccc3Sc3ccc(Cl)cc32)CC1` the Potency [1] was 27.6 µM (active), the Potency [3] was 29.8 µM (active) and the Potency [4] was “inactive”. The Potency [5] was “inactive”, the Potency [7] was “inactive” and the Potency [8] was “inactive”. For the same compound, the Potency [10] was “inactive” and the Potency [11] was 21.3 µM (active).

For `O=C(CCN1CCC(c2ccccc2)C1)c1ccc2c(c1)OCCO2` (centres undefined), the Potency [3] was “inactive”, the Potency [4] was “inactive” and the Potency [5] was “inactive”. For the same compound, the Potency [6] was “inactive”, the Potency [7] was “inactive” and the Potency [8] was “inactive”. For the same compound, the Potency [9] was “inactive” and the Potency [10] was “inactive”.

In the case of `CCOC(=O)OC(=O)OCC`, the Potency [3] was “inactive”, the Potency [4] was “inactive” and the Potency [5] was “inactive”. For the same compound, the Potency [6] was “inactive”, the Potency [7] was “inactive” and the Potency [8] was “inactive”. The Potency [9] was “inactive”, the Potency [10] was “inactive” and the Potency [11] was “inactive”. The Potency [14] was “inactive” and the Potency [15] was “inactive”.

For `COc1ccccc1N1CCN(CCCCNC(=O)c2ccc3ccccc3c2)CC1`, the Potency [2] was “inactive”.

In the case of `CC(C)(C)c1cc(CCC(=O)OCCSCCOC(=O)CCc2cc(C(C)(C)C)c(O)c(C(C)(C)C)c2)cc(C(C)(C)C)c1O`, the Potency [3] was “inactive”, the Potency [4] was “inactive” and the Potency [5] was “inactive”. For the same compound, the Potency [6] was “inactive”, the Potency [7] was “inactive” and the Potency [8] was “inactive”. For the same compound, the Potency [9] was “inactive”, the Potency [12] was “inactive” and the Potency [10] was “inactive”. The Potency [11] was “inactive”, the Potency [13] was “inactive” and the Potency [14] was “inactive”.
